Data taken from PubChem BioAssay AID652104 (National Center for Advancing Translational Sciences (NCATS), 2013).
About 7,200 (1.8%) of roughly 410,000 compounds were called active. Inconclusive results (about 7%) are left out. Calls follow the shape of the dose curve; as a rule, active = well fitted activation curve with a large enough effect; inconclusive = small, poorly fitted or top-dose-only effect, or another doubt; inactive = no such curve, though single readings can be large or run the other way. Many of the other results were omitted from the sample, so actives are more common in it than they were.

Test: qHTS of TDP-43 Inhibitors; also: nearly all actives have a fitted effect of over 50% in size; as to Growth rescue (activation): % of control where 0% means no effect
Details: TDP-43 expressing yeast growth rescue, BacTiter-Glo, 24 h; series mostly up to 46.1 µM
How it was run: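 In this qHTS, compounds that restore growth of yeast expressing TDP-43 appear as activators. Cells (OD600=0.02, galactose medium, raffinose-pregrown) are incubated with compound 24 hr at 30 deg C and growth is quantified by BacTiter-Glo.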
Potency is read from the fitted curve at half-maximal effect.

Potency, active:
C=CCNc1nc(Nc2ccc(Cl)cc2)nc(OC)n1 35.5 µM, CC(C)c1ccc(NS(=O)(=O)c2cn(C)c(=O)n(C)c2=O)cc1 20 µM, Cc1ccc2c(c1)c1ncnc(N3CCc4ccccc4C3)c1n2C 22.4 µM, Cc1cccc(-n2ccnc2SCC(=O)Nc2cccc3ccccc23)c1C 22.4 µM, Cc1ccc(-c2nnc(SCC(=O)N/N=C/c3cccs3)n2-c2ccc(C)cc2)cc1 22.4 µM, O=c1[nH]snc1-c1c(Cl)cccc1Cl 17.8 µM, COC(=O)C1=CN(c2c(C)cc(C)cc2C)C(N)=C(C#N)C1c1cccc(F)c1 (stereo not drawn) 22.4 µM, Cc1ccc(C(=O)OCc2nc(N)nc(Nc3ccccc3C)n2)cc1 12.6 µM, Cc1nc2sc(C(=O)c3ccccc3)c(N)c2c2c1CCCC2 22.4 µM, O=S(=O)(NCc1ccc(Cl)cc1Cl)c1cccs1 8.91 µM, COc1ccc(Cn2c(=O)sc3ccccc32)cc1OC 11.2 µM, COc1ccc([C@H]2CC(=O)C=C(c3ccc(OC(F)(F)F)cc3)C2)cc1OC 14.1 µM, COc1cc(NC(=O)c2cc(-c3ccc(F)cc3OC(C)C)n[nH]2)cc(OC)c1OC 28.2 µM, Cc1nc2cc(C(F)(F)F)ccc2n1CCNc1nc(-c2cc(Cl)c(N)c(Cl)c2)cs1 22.4 µM, O=C(COC(=O)c1ccc(Oc2ccccc2)cc1)Nc1nnc(-c2ccccc2)o1 22.4 µM, Oc1ccc(-n2nnnc2SCc2c(F)cccc2Cl)cc1 15.8 µM, CC(C)c1ccc(CC(=O)N2CCC2(C)C(=O)NS(=O)(=O)c2ccc(C(C)(C)C)cc2)cc1 (stereo not drawn) 22.4 µM, Cc1cccc2cc3c(N)c(C(=O)N4CCCc5ccccc54)sc3nc12 15.8 µM

Potency, inactive:
Cc1ccc2nc(SCC(=O)Nc3cccc4ccccc34)nc(=O)n2c1, COc1ccc(N2CCN(C(=O)C3CCCN(C(=O)c4cc5sccc5n4C)C3)CC2)cc1 (stereo not drawn), COc1ccc2c(c1)CCc1c(C(=O)Nc3cc(C)ccc3O)noc1-2, COc1ccc(CNC(=O)c2ccc(-c3cccnc3)c3ccoc23)cc1OC, N#Cc1nc(/C=C/c2ccc(F)cc2)oc1NC1CCCCC1, CCOc1ccccc1NC(=O)Cn1c2ncccc2c(=O)n1-c1ccc(C)c(C)c1, COc1ccc(C2CC(c3cccs3)=Nc3ccccc3S2)cc1OC (stereo not drawn), CCOC(=O)c1cc(-c2ccccc2)n(-c2cccc(C(=O)Nc3cc(OC)cc(OC)c3)c2)c1C, O=C(Nc1ccc(Br)cc1)c1cc2nc(-c3ccccc3)cc(-c3ccccc3)n2n1, COCCNC(=O)c1ccc(S(=O)(=O)c2ccc(Cl)cc2)c(NC(C)=O)c1, CCCCNC(=O)c1ccc(-n2c(=S)[nH]c3ccccc3c2=O)cc1, O=C(Nc1cc(-c2nc3ccccc3o2)ccc1Cl)c1cc([N+](=O)[O-])ccc1N1CCOCC1, COc1ccc(CC(=O)Nc2ccc(-c3nc4ccccc4s3)c(C)c2)cc1, C=CCn1c(-c2ccc3[nH]c(C)c(C)c3c2)n[nH]c1=S, CCOc1ccc(NC(=O)C(CC(C)C)N2Cc3ccccc3C2=O)cc1 (stereo not drawn), CCCCCNC(=O)C(c1ccc(OC)cc1)n1c(=O)c(-c2ccccc2)nc2ccccc21 (stereo not drawn), Cc1ccc(-c2nnc(Nc3cccc(Br)c3)c3ccccc23)cc1S(=O)(=O)NCC1CCCO1 (stereo not drawn), CCCn1c(C(C)Nc2nc(-c3ccc(C)cc3)cs2)nc2cc(Cl)c(N3CCCCC3)cc21 (stereo not drawn), CC(C)NC(=O)c1ccc(Sc2ccccc2)c([N+](=O)[O-])c1, CCOC(=O)c1ccc(NC(=O)CCS(=O)(=O)c2ccc(C)cc2)cc1, CCOC(=O)/C(=C\c1ccc([N+](=O)[O-])cc1)C(=O)c1cc(C(C)=O)c(Nc2ccccc2)s1, O=Cc1c(Cl)cccc1Cl, O=C(O)c1ccc(CSc2nc3cccnc3n2Cc2cccc(F)c2)cc1, CCOCc1nnc(NC(=O)CCC2CCCCC2)s1, Cc1nc2ccccn2c(=O)c1NC(=O)c1c(F)cccc1F, CC(C)CC1C(=O)N(Cc2cn(Cc3ccco3)nn2)CCS(=O)(=O)N1Cc1ccc(-c2ccc(Cl)c(Cl)c2)cc1 (stereo not drawn), COc1ccc(C=C2CCC3C(CCCC34OCCO4)C2=O)cc1 (stereo not drawn), COc1cccc(C(O)c2ncc(-c3ccc4ccccc4c3)[nH]2)c1 (stereo not drawn), Cc1ccc(Cn2c(=O)n(Cc3nc(-c4ccccc4)no3)c(=O)c3cc4c(cc32)OCO4)cc1, COc1ccc2c(c1)Cc1sc(NC(=O)c3ccccc3Br)nc1-2, CCOc1ccc(NC(=O)CCC(=O)N2CC(C)Oc3ccc(C)cc32)cc1 (stereo not drawn), COc1ccccc1N1CCN(C2C(=O)c3ccccc3N2C(C)=O)CC1 (stereo not drawn), CC(C)NC(=O)c1nn(-c2ccccc2F)nc1CO, O=C(NC1CCCCC1)c1ccc(Cn2c(SCc3ccccc3)nc3cccnc32)cc1, Cc1nc2nc(NCc3cccc(Br)c3)[nH]n2c(=O)c1Cc1ccccc1, COC(=O)c1ccc(Sc2ccc(F)cc2)c(N)c1, CCOc1ccc(Nc2ncnc3scc(-c4ccc(OC)cc4)c23)cc1, O=C(c1ccc(Cl)nc1)N1CCN(S(=O)(=O)c2ccc3c(c2)OCCO3)CC1, CCOc1cc(C(=O)Nc2nnc3n2CCS3)cc(OCC)c1OCC, COc1ccc(-c2nc3cnccn3c2NC(C)(C)CC(C)(C)C)cc1O, O=C(CSc1nnc(-c2cccs2)n1Cc1ccccc1)N1CCc2ccccc2C1, Cc1ccccc1CSCCNC(=O)C1CCN(S(=O)(=O)Cc2ccccc2)CC1, O=C(Nc1nc2ccc(F)cc2s1)c1nc(SCc2ccccc2F)ncc1Cl, Cc1ccc(S(=O)(=O)N(Cc2nc(-c3ccc(Cl)cc3)no2)C2CCCCC2)cc1, CCOC(=O)c1ccc(NC(=O)CSc2nc3c([nH]c4ccccc43)c(=O)n2C)cc1, CC(C)Oc1c(Br)cc(Br)cc1/C=N/NC(N)=S, Cc1cccn2c(=O)c(C(=O)NC(C)c3ccccc3)cnc12 (stereo not drawn), CCN(CC)CCNc1ncnc2c1cnn2-c1cc(Cl)ccc1C, COc1ccc(OCCn2cc(C(=O)C3CCCCC3)c3ccccc32)cc1, CC1(C(=O)NS(=O)(=O)c2ccc3ccccc3c2)CCN1C(=O)C1(c2ccc(Cl)cc2)CCC1 (stereo not drawn), COc1ccc2c(c1)c(N1CCCC1=O)c(C(=O)Nc1ccccc1C(F)(F)F)n2C, CCN(CCCNC(=O)c1c(C)oc2ncn(CC(C)C)c(=O)c12)Cc1ccccc1, CC1(c2nnc(-c3ccncc3)o2)CC(c2cccnc2)=NO1 (stereo not drawn), COc1ccc(C(C(=O)NCc2ccccc2)n2c(=O)c(-c3ccccc3)nc3ccccc32)cc1 (stereo not drawn), COc1cccc(-c2nnc(NC(=O)c3ccc(S(=O)(=O)N(CC(C)C)CC(C)C)cc3)o2)c1, CC1CCN(S(=O)(=O)c2ccc3c(ccn3CCC(=O)NCc3ccc(N(C)C)cc3)c2)CC1, C=CCNc1nc(C)nc(OC)n1, CCN(Cc1ccccc1)Cc1c(O)ccc2c(=O)c(-c3ccc(Cl)cc3Cl)coc12, O=[N+]([O-])c1cc(C(F)(F)F)ccc1NN=C1CCCC1, CC1=C(C(=O)N2CCN(c3cccc(C(F)(F)F)c3)CC2)C2(CCCCC2)OC1=O, Cc1nnc(SCC(=O)NCc2ccccc2Cl)c2nn(-c3ccccc3)c(C)c12, O=C(CCSc1ccccc1)NCCSc1ccccn1, O=C(CSc1nc2c(c(=O)[nH]1)CN(Cc1ccc3c(c1)OCO3)CC2)Nc1cc(F)ccc1F, O=C(c1ccc(Cl)cc1)n1nc(-c2cccnc2)nc1NCc1ccc(F)cc1, COCCCNC(=O)c1ccc2c(c1)ncn2-c1ccccc1OC, Cc1ccc(CCNC(=O)C2CCN(c3nnc(-n4cccc4CNc4ccc(C)cc4)s3)CC2)cc1, CCc1ccc2ncc3c(-c4ccc(C)cc4)nn(CC(=O)NCc4ccccc4)c3c2c1, CN1c2ccc(C=O)c3c(C=O)ccc(c23)N(C)C1(C)C, CCc1ccccc1NC(=O)N1CCN(C(=O)c2nsc3ccccc23)CC1, CCC(=O)N1CCc2cc(CNC(=O)Nc3ccccc3Cl)ccc21, CCOc1cc(C2C(C(=O)Nc3ccc(OC)cc3)=C(C)Nc3nc(SC)nn32)ccc1O (stereo not drawn), COc1ccc2c(CC(=O)NNC(=O)c3ccccc3F)coc2c1, COc1ccc(OCCCn2c(C3CC(=O)N(c4ccc(F)cc4)C3)nc3ccccc32)cc1 (stereo not drawn), CCCS(=O)(=O)c1c(Nc2ccccc2C)sc(C(=O)c2ccccc2)c1N, Cc1ccc(OCCSc2nc(-c3cccs3)nc3cc(=O)[nH]n23)cc1Cl, COc1ccc(C(=O)N2CCC(c3nc4ccccc4o3)CC2)cc1

Growth rescue (activation), inactive:
Cc1ccc(S(=O)(=O)N2CCCc3cc(NS(=O)(=O)c4cc(C)ccc4C)ccc32)cc1 0% [at 9.22 µM], O=C(CN1C(=O)CCn2nc(-c3ccccc3)cc21)NCc1ccccc1 18.2% [at 9.22 µM], Cc1ccc(-c2cn3c(n2)sc2cc(C(=O)NCc4cccs4)ccc23)c(C)c1 -0.34% [at 9.22 µM], Cn1nnnc1SCCCNCc1ccc(Cl)cc1 7.89% [at 9.22 µM]
